Our source for the outcome and AC50 values is PubChem BioAssay (EPA / NIEHS).

Structures are written as SMILES. Values joined by “and” are separate entries in the source; they are usually repeats but may differ in a detail not shown here. Equal entries are not always repeated. Active and inactive are the calls of the source. How the source made its calls: active means hit-call score of the fitted dose curve at least 0.9, where 1 is the maximum; inactive means score below 0.9.

This assay in a line: BSK_3C_TissueFactor: BioMAP Diversity Plus: 3C Assay for Tissue Factor Biomarker Activity (AID 2282997). The note with it: BioMAP 3C HUVEC, tissue factor biomarker readout; actives raise or lower the signal. The protocol:
BSK_3C is a cell-based, multiplexed-readout assay that uses umbilical vein endothelium, a human vascular primary cell, with measurements taken at 24 hours after chemical dosing in a 96-well plate.BSK_3C_TissueFactor is an assay component measured in the BSK_3C assay. It measures Tissue Factor antibody related to regulation of gene expression using ELISA technology.Data from the assay component BSK_3C_TissueFactor was analyzed into 1 assay endpoint. This assay endpoint, BSK_3C_TissueFactor, was analyzed with bidirectional fitting relative to DMSO as the negative control and baseline of activity. Using a type of binding reporter, gain or loss-of-signal activity can be used to understand changes in the signaling as they relate to the gene F3. Furthermore, this assay endpoint can be referred to as a primary readout, because this assay has produced multiple assay endpoints where this one serves a signaling function. To generalize the intended target to other relatable targets, this assay endpoint is annotated to the cytokine intended target family, where the subfamily is coagulation factor.
The levels of cell surface (or secreted, indicated by the prefix "s") biomarker endpoints were measured by ELISA. Overt cytotoxicity to cells in confluent adherent cultures (all systems other than the BT system) was assessed by measuring total protein levels using sulforhodamine B (SRB) staining in parallel cultures at the time of biomarker measurements, indicated as SRB endpoints. For proliferation assays for adherent cell types, individual cell types are cultured at sub-confluence and relative cell numbers quantified by SRB staining at time points optimized for each system (48 h: 3C and CASM3C systems; 72 h: BT and HDF3CGF systems; 96 h: SAg system). SRB was performed by staining cells with 0.1% SRB after fixation with 10% TCA and reading wells at 560 nm.Viability and proliferation of PBMC (T cells) was quantified by Alamar Blue reduction for the SAg and BT systems. For PBMC viability (referred to as PBMC Cytotoxicity within the assay endpoint names), cells were plated (75,000/well in a 96-well plate) and then chemical samples added for 1 h before addition of activators, SEB and TSST-1 (20 ng/mL final concentration each). Cells were incubated for 90 h. Then, Alamar Blue (20 uL/well) (Invitrogen, Cat DAL1100) was added for 6 h, and the plates were read with a fluorescence microplate reader at 546/580 nm (excitation/emission). For PBMC proliferation, cells were plated and activated as above but incubated for only 16 h prior to addition of Alamar Blue. Plates were read after 6 h.
Take `c1nc[nH]n1`: the result was inactive.
On the same count and under the same terms, the same measure for `CCCN(CCC)c1c([N+](=O)[O-])cc(C(C)C)cc1[N+](=O)[O-]`: “inactive”; for `FC(F)(F)C(F)(C(F)(F)F)C(F)(F)C(F)(F)CC1CO1` (stereo not given): “inactive”; for `[N-]=[N+]=[N-]`: “inactive”.
Still for that read-out and setting: as for `O=[N+]([O-])c1ccc(Cl)c(Cl)c1`, the entry is “inactive”; as for `NC(=O)C(F)(F)C(F)(F)F`, “inactive”; as for `O=[N+]([O-])c1ccccc1`, “inactive”.
The same measure, in the same setting: as for `CCOP(=S)(S)OCC`, the entry is “inactive”; as for `c1cc2c3c(cccc3c1)CC2`, “inactive”; as for `COP(=O)(CCC(=O)NCO)OC`, “inactive”.
As to `ClC(Cl)(Cl)c1ccccc1`, the outcome was inactive.
Consider `CC(O)C(F)(F)C(F)(F)F` (stereo not given), for which the result was inactive.
The same measure, in the same setting: as for `O=C(O)C(F)(F)OC(F)(F)C(F)(F)OC(F)(F)C(=O)O`, the entry is “inactive”.
What is called AC50 is the concentration giving half of the maximal activity seen. Take `ClC1=C(Cl)C2(Cl)C3C(Cl)C(Cl)CC3C1(Cl)C2(Cl)Cl` (stereo not given): the half-maximal activity concentration (AC50) was 30.3 µM (active).
Consider `Nc1cc2c3c(c1)C(c1ccccc1)=N[C@@H](NC(=O)c1cccnc1)C(=O)N3CC2`, for which the result was inactive.
On the same count and under the same terms, the same measure for `CCN(CC)c1ccccc1`: “inactive”.
With `OCC(F)(F)OC(F)(F)C(F)(F)OC(F)(F)C(F)(F)OC(F)(F)F`, the AC50 was 30 µM (active) and 47.3 µM (active).
Still for that read-out and setting: the same measure for `C=CC(=O)OCC(CC)(COC(=O)C=C)COC(=O)C=C`: 1.5 µM (active).
As for `O=C(O)C(F)(F)OC(F)(F)C(F)(F)OC(F)(F)F`, the result was inactive.
Same read-out and setting: the same measure for `O=C(O)C(F)(F)C(F)(F)C(=O)O`: “inactive”; for `O=C(O)C(Cl)Cl`: “inactive”.
Still for that read-out and setting: the same measure for `CCOc1ccc(C(C)(C)COCc2cccc(Oc3ccccc3)c2)cc1`: “inactive”; for `O=S1(=O)OCC2C(CO1)C1(Cl)C(Cl)=C(Cl)C2(Cl)C1(Cl)Cl` (stereo not given): “inactive”.
The same measure, in the same setting: the same measure for `Cc1ccc([N+](=O)[O-])cc1C`: “inactive”.
`CCC(C)(C)c1ccc(O)cc1`: the result was inactive.
Consider `CCOP(=S)(NC(C)C)Oc1ccccc1C(=O)OC(C)C` (stereo not given), for which the result was inactive.
On the same count and under the same terms, the same measure for `CCOS(=O)(=O)OCC`: “inactive”.
Take `CC(C)Nc1ccc(Nc2ccccc2)cc1`: the half-maximal activity concentration (AC50) was 8.11 µM (active).
With `CN(C)C(=O)Cl`, the outcome was inactive.
Still for that read-out and setting: as for `OCC1CO1` (stereo not given), the entry is “inactive”; as for `CCCCc1ccccc1`, “inactive”; as for `CCC1(c2ccccc2)C(=O)N=C(O)NC1=O` (stereo not given), “inactive”.
On the same count and under the same terms, as for `CCOP(=S)(Oc1ccc([N+](=O)[O-])cc1)c1ccccc1` (stereo not given), the entry is “inactive”; as for `CCCCN(CCCC)N=O`, “inactive”; as for `O=S(=O)(F)C(F)(F)C(F)(F)C(F)(F)C(F)(F)C(F)(F)C(F)(F)C(F)(F)C(F)(F)F`, “inactive”.
The same measure, in the same setting: as for `O=P(OCC(Br)CBr)(OCC(Br)CBr)OCC(Br)CBr` (stereo not given), the entry is “inactive”.
Regarding `CCOP(=S)(OCC)SCSc1ccc(Cl)cc1`, the concentration at half-maximal activity (AC50) is 0.0123 µM (active).
As to `Nc1ccc2ccccc2c1`, the outcome was inactive.
In the case of `CC(Cl)(Cl)C(=O)O`, the result was inactive.
`CCCCN(CCCC)SN(C)C(=O)Oc1cccc2c1OC(C)(C)C2`: the AC50 is 20 µM (active).
